# Laboratory results reported in the supplement of paper PMC8728848.
# Only a selection was taken, and the strongest signals are over-represented in it overall.
# Assays:
# Experiment in all cases: glycan array binding signal (z-score within array); higher = stronger binding
# [1] = test system: Neu5Ac(a2-3)[Neu5Ac(a2-6)]GalNAc; conditions: glycan notation: IUPAC condensed, linker removed
# Summary of the method: (§1)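 Negative Z-scores can be read as non-binding. The Z-score is calculated within each array and then averaged across arrays of one protein sequence at different concentrations or buffers and across linkers. Arrays, 3228 in all, were curated from the Consortium for Functional Glycomics database and kept only where the protein sequence was available.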
# [2] = test system: Neu5Ac(a2-6)Gal(b1-4)GlcNAc(b1-2)Man(a1-3)[Gal(b1-4)GlcNAc(b1-2)Man(a1-6)]Man(b1-4)GlcNAc(b1-4)GlcNAc; conditions: glycan notation: IUPAC condensed, linker removed
# Summary of the method: as §1
# [3] = test system: Neu5Ac(a2-3)[GalNAc(b1-4)]Gal(b1-4)GlcNAc(b1-3)GalNAc; conditions: glycan notation: IUPAC condensed, linker removed
# Summary of the method: as §1
# [4] = test system: Neu5Ac(a2-3)GalNAc; conditions: glycan notation: IUPAC condensed, linker removed
# Summary of the method: as §1
# [5] = test system: Neu5Ac(a2-3)Gal6S(b1-4)[Fuc(a1-3)]GlcNAc; conditions: glycan notation: IUPAC condensed, linker removed
# Summary of the method: as §1
# [6] = test system: Neu5Ac(a2-3)GalNAc(b1-4)GlcNAc; conditions: glycan notation: IUPAC condensed, linker removed
# Summary of the method: as §1
# [7] = test system: Neu5Ac(a2-6)Gal(b1-3)GlcNAc(b1-3)[Gal(b1-4)GlcNAc(b1-6)]Gal(b1-4)Glc; conditions: glycan notation: IUPAC condensed, linker removed; mutation: R125K
# Summary of the method: as §1
# [8] = test system: Neu5Ac(a2-3)Gal; conditions: glycan notation: IUPAC condensed, linker removed
# Summary of the method: as §1
# [9] = test system: Neu5Ac(a2-3)[GalNAc(b1-4)]Gal(b1-4)GlcNAc; conditions: glycan notation: IUPAC condensed, linker removed
# Summary of the method: as §1
# [10] = test system: Neu5Ac(a2-3)[GalNAc(b1-4)]Gal(b1-4)Glc; conditions: glycan notation: IUPAC condensed, linker removed
# Summary of the method: as §1
# C3b (Homo sapiens), P01024, sequence (P01024 23-667): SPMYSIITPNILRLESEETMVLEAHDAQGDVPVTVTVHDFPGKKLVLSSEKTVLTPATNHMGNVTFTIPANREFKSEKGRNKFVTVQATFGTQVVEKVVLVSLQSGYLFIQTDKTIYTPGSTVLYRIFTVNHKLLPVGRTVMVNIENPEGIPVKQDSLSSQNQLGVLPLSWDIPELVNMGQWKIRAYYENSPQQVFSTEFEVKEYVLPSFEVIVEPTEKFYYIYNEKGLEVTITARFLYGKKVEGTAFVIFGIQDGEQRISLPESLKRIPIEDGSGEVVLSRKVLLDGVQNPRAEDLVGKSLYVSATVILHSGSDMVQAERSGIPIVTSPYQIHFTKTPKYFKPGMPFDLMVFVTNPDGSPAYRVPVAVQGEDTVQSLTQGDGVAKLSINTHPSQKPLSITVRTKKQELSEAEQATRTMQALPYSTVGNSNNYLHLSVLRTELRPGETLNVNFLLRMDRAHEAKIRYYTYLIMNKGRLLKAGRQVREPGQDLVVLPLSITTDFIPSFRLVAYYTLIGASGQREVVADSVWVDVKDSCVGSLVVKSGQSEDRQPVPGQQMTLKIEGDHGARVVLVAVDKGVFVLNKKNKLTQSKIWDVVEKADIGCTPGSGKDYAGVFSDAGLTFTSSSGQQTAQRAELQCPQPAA
# wLAT-1A (Homo sapiens), Q01650, sequence (Q01650 whole entry): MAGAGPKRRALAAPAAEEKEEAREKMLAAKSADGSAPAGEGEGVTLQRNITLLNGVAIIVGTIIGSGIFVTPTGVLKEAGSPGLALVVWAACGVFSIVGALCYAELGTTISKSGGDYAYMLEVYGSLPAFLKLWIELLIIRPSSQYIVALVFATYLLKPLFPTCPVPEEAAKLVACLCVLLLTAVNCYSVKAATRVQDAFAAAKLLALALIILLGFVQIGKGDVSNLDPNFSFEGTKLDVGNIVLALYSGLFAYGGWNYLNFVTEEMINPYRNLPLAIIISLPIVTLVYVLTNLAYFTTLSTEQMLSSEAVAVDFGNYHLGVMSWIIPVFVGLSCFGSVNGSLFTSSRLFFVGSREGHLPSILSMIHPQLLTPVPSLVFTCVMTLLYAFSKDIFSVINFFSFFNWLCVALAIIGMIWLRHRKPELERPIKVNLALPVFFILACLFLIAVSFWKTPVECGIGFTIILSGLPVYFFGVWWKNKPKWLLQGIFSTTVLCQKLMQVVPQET
# CHI3L1 (Homo sapiens), P36222, sequence (P36222 whole entry): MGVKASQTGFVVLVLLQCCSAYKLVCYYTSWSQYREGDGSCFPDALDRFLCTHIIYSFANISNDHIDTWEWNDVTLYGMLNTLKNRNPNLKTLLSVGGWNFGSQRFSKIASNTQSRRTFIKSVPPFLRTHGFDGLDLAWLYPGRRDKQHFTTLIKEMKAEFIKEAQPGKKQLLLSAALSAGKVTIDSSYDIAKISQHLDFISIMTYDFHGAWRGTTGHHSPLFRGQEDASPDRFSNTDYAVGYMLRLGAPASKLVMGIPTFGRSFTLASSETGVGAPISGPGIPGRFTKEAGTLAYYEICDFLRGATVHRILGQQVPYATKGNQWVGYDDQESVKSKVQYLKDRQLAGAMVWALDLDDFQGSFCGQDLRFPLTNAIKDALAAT
# 6RG (Lolium perenne), sequence (chain, as listed by the source): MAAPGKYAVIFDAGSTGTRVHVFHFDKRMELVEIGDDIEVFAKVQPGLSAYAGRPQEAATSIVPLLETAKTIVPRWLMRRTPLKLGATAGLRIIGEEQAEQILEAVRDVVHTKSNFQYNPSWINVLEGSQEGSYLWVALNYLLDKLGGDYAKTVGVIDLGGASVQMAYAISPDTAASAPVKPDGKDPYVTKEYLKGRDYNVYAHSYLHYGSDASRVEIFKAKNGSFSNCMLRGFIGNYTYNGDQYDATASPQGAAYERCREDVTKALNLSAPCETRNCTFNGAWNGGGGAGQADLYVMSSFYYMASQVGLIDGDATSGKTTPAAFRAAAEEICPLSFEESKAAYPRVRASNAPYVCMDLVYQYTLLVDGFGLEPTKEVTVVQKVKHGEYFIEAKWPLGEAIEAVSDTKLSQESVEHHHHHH
# 6RG (Lolium perenne), B9U140, sequence (B9U140 entry or part of it): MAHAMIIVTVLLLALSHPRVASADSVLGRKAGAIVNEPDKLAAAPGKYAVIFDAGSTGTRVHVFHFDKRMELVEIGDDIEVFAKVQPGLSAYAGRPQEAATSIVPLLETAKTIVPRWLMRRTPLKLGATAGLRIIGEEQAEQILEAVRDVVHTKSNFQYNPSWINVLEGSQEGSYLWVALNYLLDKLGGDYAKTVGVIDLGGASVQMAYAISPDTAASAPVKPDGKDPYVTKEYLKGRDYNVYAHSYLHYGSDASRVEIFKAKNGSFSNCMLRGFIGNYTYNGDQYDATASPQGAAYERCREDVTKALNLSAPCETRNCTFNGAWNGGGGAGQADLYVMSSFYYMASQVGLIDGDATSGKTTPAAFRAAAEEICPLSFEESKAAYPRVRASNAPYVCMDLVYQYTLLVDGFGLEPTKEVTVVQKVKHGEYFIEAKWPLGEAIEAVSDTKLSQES
# Regenerating Gene IV (Homo sapiens), Q9BYZ8, sequence (Q9BYZ8 whole entry, looked up): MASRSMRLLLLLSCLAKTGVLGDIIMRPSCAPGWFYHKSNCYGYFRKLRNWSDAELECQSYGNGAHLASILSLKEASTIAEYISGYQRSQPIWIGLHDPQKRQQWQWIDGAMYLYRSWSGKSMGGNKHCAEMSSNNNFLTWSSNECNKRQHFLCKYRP
# Neurocan (Homo sapiens), O14594, sequence (O14594 other isoform, or with tags, fused parts or gaps): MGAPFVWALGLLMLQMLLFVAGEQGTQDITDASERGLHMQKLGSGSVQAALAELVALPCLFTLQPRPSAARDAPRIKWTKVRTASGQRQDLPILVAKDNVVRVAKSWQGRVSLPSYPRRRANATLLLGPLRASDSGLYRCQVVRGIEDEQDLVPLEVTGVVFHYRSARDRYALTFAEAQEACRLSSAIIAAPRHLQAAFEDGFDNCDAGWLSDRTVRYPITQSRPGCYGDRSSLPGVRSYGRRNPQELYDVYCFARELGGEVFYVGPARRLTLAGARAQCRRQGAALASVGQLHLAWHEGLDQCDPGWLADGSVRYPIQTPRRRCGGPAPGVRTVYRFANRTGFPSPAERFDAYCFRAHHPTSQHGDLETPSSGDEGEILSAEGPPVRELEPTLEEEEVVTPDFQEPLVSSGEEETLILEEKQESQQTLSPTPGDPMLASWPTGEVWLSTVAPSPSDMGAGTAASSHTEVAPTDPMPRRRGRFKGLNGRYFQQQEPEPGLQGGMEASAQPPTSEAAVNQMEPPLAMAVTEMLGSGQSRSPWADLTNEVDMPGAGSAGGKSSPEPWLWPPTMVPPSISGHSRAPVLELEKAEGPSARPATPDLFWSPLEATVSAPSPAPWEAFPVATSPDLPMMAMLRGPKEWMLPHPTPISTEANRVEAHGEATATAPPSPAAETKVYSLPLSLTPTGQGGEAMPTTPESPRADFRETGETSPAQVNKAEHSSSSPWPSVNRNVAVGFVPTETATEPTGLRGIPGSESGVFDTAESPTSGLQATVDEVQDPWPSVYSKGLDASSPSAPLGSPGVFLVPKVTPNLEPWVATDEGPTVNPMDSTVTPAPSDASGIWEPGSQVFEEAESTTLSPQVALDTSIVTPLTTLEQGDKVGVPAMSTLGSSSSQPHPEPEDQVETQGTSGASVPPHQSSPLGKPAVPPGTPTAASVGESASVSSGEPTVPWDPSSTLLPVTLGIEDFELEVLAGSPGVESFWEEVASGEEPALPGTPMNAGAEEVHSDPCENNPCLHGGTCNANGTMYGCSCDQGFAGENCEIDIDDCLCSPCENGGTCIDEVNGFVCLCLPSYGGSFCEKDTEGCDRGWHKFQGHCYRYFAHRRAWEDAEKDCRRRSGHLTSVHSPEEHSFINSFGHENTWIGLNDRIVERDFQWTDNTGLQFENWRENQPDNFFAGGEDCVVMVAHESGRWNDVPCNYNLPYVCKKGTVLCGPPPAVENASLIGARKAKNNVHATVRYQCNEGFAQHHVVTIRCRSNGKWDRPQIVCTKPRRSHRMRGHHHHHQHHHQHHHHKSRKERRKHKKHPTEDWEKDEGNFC
# PILRb (Mus musculus), Q2YSF2, sequence (Q2YSF2 entry or part of it): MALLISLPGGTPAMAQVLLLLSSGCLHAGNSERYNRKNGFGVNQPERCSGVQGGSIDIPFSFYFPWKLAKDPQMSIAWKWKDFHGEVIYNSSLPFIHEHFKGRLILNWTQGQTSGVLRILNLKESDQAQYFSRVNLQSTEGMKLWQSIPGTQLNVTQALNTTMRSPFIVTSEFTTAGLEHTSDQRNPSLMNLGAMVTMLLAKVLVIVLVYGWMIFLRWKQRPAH
substance,measurement,setting,value
"wLAT-1A (Homo sapiens), Q01650",glycan array binding signal (z-score),[1],0.503
same,glycan array binding signal (z-score),[2],-0.898
"Neurocan (Homo sapiens), O14594",glycan array binding signal (z-score),[3],-0.87
MpAFP RI GFP (Marinomonas primoryensis),glycan array binding signal (z-score),[4],2.97
"Siglec-8 (Homo sapiens), Q9NYZ4",glycan array binding signal (z-score),[5],15
same,glycan array binding signal (z-score),[6],-0.069
same,glycan array binding signal (z-score),[7],-0.472
6RG (Lolium perenne),glycan array binding signal (z-score),[8],-0.339
same,glycan array binding signal (z-score),[1],-0.349
"PILRb (Mus musculus), Q2YSF2",glycan array binding signal (z-score),[9],-0.329
"6RG (Lolium perenne), B9U140",glycan array binding signal (z-score),[1],-0.334
"Regenerating Gene IV (Homo sapiens), Q9BYZ8",glycan array binding signal (z-score),[10],0.356
"C3b (Homo sapiens), P01024",glycan array binding signal (z-score),[6],1.01
same,glycan array binding signal (z-score),[9],-0.304
same,glycan array binding signal (z-score),[2],-0.286
"CHI3L1 (Homo sapiens), P36222",glycan array binding signal (z-score),[5],-0.117
same,glycan array binding signal (z-score),[4],-0.131
